Assay outcomes deposited in PubChem BioAssay by several laboratories.
The list is not random: actives were taken first. Their share in the collection is about 1.4%.
SARS 3CLpro inh-1: SARS-CoV 3CLpro protease inhibition. P0C6X7. recombinant SARS-CoV 3CLpro, quenched FRET peptide cleavage. inhibition, % at 6 µM. actives 0.14% (n = 290,000). AID 1706; in the data active = inhibition above about 12%
BJeLR lethal: kills HRASV12-expressing BJeLR cells | BJeLR (HRASV12) viability, CellTiter-Glo ATP luminescence, 48 h | inhibition, % (test concentration not listed) | actives 0.17% (n = 300,000) | AID 1554; in the data active = inhibition above about 50%
ugtP null kill: kills S. aureus RN4220 lacking UgtP; S. aureus RN4220 ugtP deletion, OD600 growth, 16 h; growth inhibition, % (test concentration not listed); actives 0.54% (n = 330,000); AID 1259309; in the data active = growth inhibition above about 68%;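 note: plate controls were untreated wells for no effect and antibiotic for full effect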
VHR inh abs: blocks human VHR1 dual specificity phosphatase. AID 1654. actives 0.52% (n = 290,000). recombinant VHR phosphatase, pNPP absorbance. inhibition, % at 13.3 µM; in the data active = inhibition above about 50%
Target sequence (P51452 whole entry, looked up): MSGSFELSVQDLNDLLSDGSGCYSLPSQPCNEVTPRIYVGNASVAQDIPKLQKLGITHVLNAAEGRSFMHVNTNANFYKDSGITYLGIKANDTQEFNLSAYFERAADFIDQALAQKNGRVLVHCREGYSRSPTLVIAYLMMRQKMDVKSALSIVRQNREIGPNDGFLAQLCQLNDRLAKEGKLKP
PrPC TRFRET: cell surface PrPC inhibition, primary TR-FRET screen; P04156; TR-FRET read-out; inhibition, % at 13.8 µM; actives 0.43% (n = 370,000); in the data active = inhibition above about 24%; note: 0% = median of the test wells and 100% = reference compound wells
Sa RN4220 lethal: S. aureus RN4220 growth inhibition; OD600, 16 h; actives 0.33% (n = 330,000); inhibition, % (concentration not given with the values); in the data active = inhibition above about 85%;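 note: plate controls were untreated cells for no effect and reference antibiotic for full effect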
SARS 3CLpro inh-2: confirmation of SARS coronavirus 3C-like protease inhibitors | AID 1879 | shares compounds with SARS 3CLpro inh-1 | QFRET protease activity assay, 3CLpro | actives 36% (n = 380) | inhibition, % at 6 µM; in the data active = inhibition above about 13%
An asterisk follows results filed as active; . = not tested or not shown.

SMILES | SARS 3CLpro inh-1 | BJeLR lethal | ugtP null kill | VHR inh abs | PrPC TRFRET | Sa RN4220 lethal | SARS 3CLpro inh-2
CNCCNCC(Cc1cccc2ccccc12)NCCc1ccccc1 (centres undefined) | . | . | 2.8 | . | . | 0.2 | .
C[C@@H]1NC(=O)c2cc([N+](=O)[O-])cc(I)c2NCCCC[C@@H](C(N)=O)NC(=O)[C@H](CC(N)=O)NC1=O | 14.5* | . | . | 7.6 | . | . | 5.6
Cc1nc2c(Cl)cccc2c2c1CC(CBr)O2 (centres undefined) | 4.5 | -19.1 | 4.8 | 16.1 | 11.4 | 4.0 | .
CCCc1[nH]n(-c2ccc([N+](=O)[O-])cc2)c(=O)c1C=NCCc1c[nH]c2ccccc12 | -8.0 | 6.2 | -10.8 | 29.9 | -0.8 | 2.8 | .
CCOc1ccc(N(Cc2cc3ccc(C)cc3[nH]c2=O)S(=O)(=O)c2ccccc2)cc1 | 13.0* | -6.5 | -1.3 | 29.8 | -5.8 | 2.8 | 6.4
CCOC(=O)c1c(C)n(S(=O)(=O)c2ccc(C)cc2)c2ccc(O)c(C(=O)O)c12 | 13.0* | -0.7 | -4.4 | 31.7 | -1.2 | -1.6 | 1.3
O=C(C1=CC(c2ccccc2)CC(OCCCCO)O1)N1CCN(Cc2ccc3c(c2)OCO3)CC1 (centres undefined) | . | . | 7.7 | . | . | 6.7 | .
COC(=O)c1ccc(OC(=O)CN2C(=O)c3ccccc3C2=O)cc1 | 14.9* | -1.7 | 0.6 | -15.8 | -5.1 | 5.5 | 13.7*
C=CCOC(=O)C1=C(C)NC(=O)NC1C=Cc1ccccc1 (centres undefined) | . | . | -0.3 | . | . | 1.4 | .
COc1cc(C2NC(=O)NC(c3ccccc3)=C2C(C)=O)ccc1OCC#N (centres undefined) | 0.2 | 5.5 | -2.3 | -12.1 | 8.1 | -1.0 | .
CCCCC(CNC)NCC(Cc1ccc(O)cc1)NCCc1ccc(OCC)cc1 (centres undefined) | . | . | -8.4 | . | . | -2.7 | .
C[C@@]12NC(Cc3ccccc31)c1ccccc12 | . | . | 4.0 | . | . | 8.9 | .
COc1ccc(OC2C=CC(c3ccccc3)OC2CON=C(C)CCC(=O)OCC2OC(c3ccccc3)C=CC2Oc2ccc(OC)cc2)cc1 (centres undefined) | . | . | 6.7 | . | . | 10.4 | .
COc1cccc(C(C(=O)NCC2CCCO2)N(C(=O)Cn2nnc3ccccc32)c2ccc(NC(C)=O)cc2)c1 (centres undefined) | 30.5* | 6.0 | 3.9 | 27.7 | 6.9 | 3.7 | 33.8*
Cc1cccc(N2CCN(C(=O)c3cc(=O)[nH]c4ccccc34)CC2)c1C | 41.3* | 8.7 | 6.9 | 18.1 | -2.8 | 0.2 | 55.1*
Cc1cccc(C2NC(=O)c3c(sc(C)c3C)N2)c1O (centres undefined) | 1.4 | -1.5 | -0.3 | 11.3 | -1.4 | 2.2 | .
COc1ccc(S(=O)(=O)N2CCOC2CNC(=O)C(=O)NCCN(C)C)cc1 (centres undefined) | 12.6* | 2.0 | 1.1 | -3.0 | 0.9 | 0.0 | -2.8
COc1ccc(CN2C(=NC(=O)COc3ccccc3)SC3CS(=O)(=O)CC32)cc1 (centres undefined) | -0.2 | 1.9 | -10.4 | -9.3 | -5.7 | 0.1 | .
CCc1cc(=O)oc2cc(OC(=O)c3ccco3)ccc12 | 68.3* | 1.0 | -1.8 | 6.2 | 2.1 | 8.5 | 71.5*
O=C(Nc1ccc(Br)cn1)c1ccc(COc2c(F)c(F)cc(F)c2F)o1 | . | . | -0.2 | . | 8.4 | 3.1 | .
C#CCOCCOCCOCCNc1nc(N2CCOCC2)nc(N2CCN(C(=O)C(CO)n3cc(C(N)C(C)C)nn3)CC2)n1 (centres undefined) | . | . | 3.8 | . | . | 4.3 | .
COc1ccc(CCNc2c(C)c(C)nc3ncnn23)cc1 | -1.2 | 22.1 | 17.0 | 54.4* | 22.0 | 5.9 | .
CCCCC(=O)N1CC=CC(c2ccc(OC)cc2)N(Cc2ccc(F)cc2)C(=O)C1Cc1ccccc1 (centres undefined) | . | . | -31.0 | . | . | -3.9 | .
CCOc1ccc(NC(=O)CSc2nc(NS(=O)(=O)c3ccc(C)cc3)cc(=O)[nH]2)cc1 | 12.7* | -3.7 | 8.0 | 6.8 | 5.3 | 1.8 | 0.1
COc1ccc2cc(C(=O)N3CCc4ccccc43)[nH]c2c1 | -5.5 | -8.3 | -3.5 | 52.6* | -3.8 | 0.4 | .
O=C(c1ccccc1)c1ccc(OCC(O)CNCc2ccc(Cl)cc2)cc1 (centres undefined) | -1.3 | 0.6 | -10.6 | -14.3 | -4.9 | -6.6 | .
CCOc1ccc(N(CC(=O)Nc2ccc(CC)cc2)S(=O)(=O)c2c(C)[nH]c(=O)[nH]c2=O)cc1 | 14.5* | 1.1 | 3.1 | -9.0 | -3.6 | -0.2 | -2.0
